Experimental data: the OligoGym collection

Each sequence was assayed against CMPK2 (assay: pooled miR-30 sensor sort-seq; sequence = guide strand). Details: shRNA.
Also: reference of the scale not given here.

Q: With TTTCAAACAACATCTAATCTAG as the sequence, how does the sensor-assay potency score (higher = more potent) read?
A: -0.108

Q: TTCTTCCCTGGTCTTCTCCATG was tested. Which sensor-assay potency score (higher = more potent) did it give?
A: -1.63

Q: Which sensor-assay potency score (higher = more potent) does the source give for TTTGACGAAACACACTGTTGGC here?
A: -0.342

Q: TTCATCATCAAAGATCTTCCTC was tested. Which sensor-assay potency score (higher = more potent) did it give?
A: 0.515

Q: Which sensor-assay potency score (higher = more potent) does the source give for TGACTTTAAGAGGACAGCCTTA here?
A: -1.08

Q: TGGTAGGACATTTCTACCTTTT was tested. Which sensor-assay potency score (higher = more potent) did it give?
A: -1.68

Q: With TCAAGTTCTGCTTCTTCCCTGG as the sequence, how does the sensor-assay potency score (higher = more potent) read?
A: 0.42

Q: For TTGACGAAACACACTGTTGGCC, which sensor-assay potency score (higher = more potent) is on record?
A: -0.221

Q: Which sensor-assay potency score (higher = more potent) does the source give for TAATACCGTCTGCAGGACCTTT here?
A: -1.41

Q: With TTTTGGGCACTGGTCGACCAGG as the sequence, how does the sensor-assay potency score (higher = more potent) read?
A: -1.61

Q: Which sensor-assay potency score (higher = more potent) does the source give for TACCTGTCTACAATCACAGGAG here?
A: 0.285

Q: With TCCTTCGATGGCAACAACCTGG as the sequence, how does the sensor-assay potency score (higher = more potent) read?
A: -1.1

The sequences below were run against CMYA5 in the same assay as above. Details: shRNA.

Q: TTTCTAACACTAGATTTCCTTC was tested. Which sensor-assay potency score (higher = more potent) did it give?
A: -0.717

Q: Which sensor-assay potency score (higher = more potent) does the source give for TGAATCAATGACATCTTCCTTG here?
A: 0.597

Q: TTACTTCTTGATCATCTTGTGG was tested. Which sensor-assay potency score (higher = more potent) did it give?
A: -0.871

Q: How did the sensor-assay potency score (higher = more potent) turn out when TTTTTCTTCACTGTGATCTGGC was run?
A: 0.846

Q: For TAACACTAGATTTCCTTCCTGA, which sensor-assay potency score (higher = more potent) is on record?
A: 0.81

Q: For TTAACATCTGGTCACTTCTTGC, which sensor-assay potency score (higher = more potent) is on record?
A: -0.814

Q: How did the sensor-assay potency score (higher = more potent) turn out when TACTTCTTGATCATCTTGTGGC was run?
A: 0.514

Q: With TATGACTTCTCTTTCTCCGTGG as the sequence, how does the sensor-assay potency score (higher = more potent) read?
A: 0.895
